Measurements published in PubChem BioAssay AID1117292 (Broad Institute, 2014).
Measured potencies and affinities stand elsewhere. Records with an inconclusive call do not appear. Activity calls are given as the source filed them.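 The calls were made as follows: active = compound whose fitted half-maximal dose for signal loss lies within twice the top dose in every replicate test; inconclusive = tests disagree, or flat partial signal loss or poor fit; inactive = every test inactive, flat, rising or too weak.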

Molecular target: Endoplasmic reticulum aminopeptidase 1 (Homo sapiens) (UniProt Q9NZ08)
Sequence (Q9NZ08 whole entry, looked up): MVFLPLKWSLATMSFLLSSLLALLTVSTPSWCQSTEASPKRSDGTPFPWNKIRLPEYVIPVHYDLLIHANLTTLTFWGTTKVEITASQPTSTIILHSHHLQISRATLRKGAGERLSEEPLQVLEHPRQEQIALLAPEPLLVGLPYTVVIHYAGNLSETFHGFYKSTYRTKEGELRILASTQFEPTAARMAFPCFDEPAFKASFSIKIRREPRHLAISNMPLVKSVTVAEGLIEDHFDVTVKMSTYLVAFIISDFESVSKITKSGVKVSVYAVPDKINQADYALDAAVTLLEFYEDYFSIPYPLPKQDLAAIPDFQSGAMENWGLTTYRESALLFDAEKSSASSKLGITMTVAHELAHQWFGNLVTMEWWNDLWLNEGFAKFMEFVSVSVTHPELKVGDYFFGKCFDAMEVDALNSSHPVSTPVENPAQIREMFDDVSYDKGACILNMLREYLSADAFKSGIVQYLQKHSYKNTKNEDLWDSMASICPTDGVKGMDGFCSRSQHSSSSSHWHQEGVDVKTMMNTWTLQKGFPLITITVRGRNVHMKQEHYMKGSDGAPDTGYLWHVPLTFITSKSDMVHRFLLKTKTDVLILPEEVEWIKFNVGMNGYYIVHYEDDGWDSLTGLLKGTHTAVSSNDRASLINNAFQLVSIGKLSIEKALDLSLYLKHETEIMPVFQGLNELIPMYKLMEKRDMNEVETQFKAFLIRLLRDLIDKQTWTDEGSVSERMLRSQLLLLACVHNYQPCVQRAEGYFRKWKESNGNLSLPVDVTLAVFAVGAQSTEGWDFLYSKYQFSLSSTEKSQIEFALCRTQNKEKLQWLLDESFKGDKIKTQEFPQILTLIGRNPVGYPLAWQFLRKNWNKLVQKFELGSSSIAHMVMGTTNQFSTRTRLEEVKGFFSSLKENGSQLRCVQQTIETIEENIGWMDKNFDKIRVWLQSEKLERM
Test: blocking ERAP1 cleavage of leucine-AMC substrate – biochemical, fluorescence plate reader, dry powder, dose response (AID 1117292)
Conditions: purified ERAP1, Leu-AMC fluorescence, 60 min; series mostly up to 50 µM

outcome, inactive:
O=S(=O)(Nc1cc(C(F)(F)F)ccc1N1CCCCC1)c1ccc(C(F)(F)F)cc1, CC(=O)N1CCN(C(=O)C2(NC(=O)Nc3ccc(C)cc3)CC2)CC1, Cn1cnc(S(=O)(=O)Nc2cc(C(F)(F)F)ccc2N2CCCCC2)c1, COc1ccc(S(=O)(=O)Nc2cc(C(F)(F)F)ccc2N2CCCCC2)cc1, CC(=O)N1CCN(C(=O)C2(NC(=O)Nc3ccccc3F)CCCCC2)CC1, COc1ccc(C(=O)Nc2cc(C(F)(F)F)ccc2N2CCOCC2)cc1S(=O)(=O)O, CC(=O)N1CCN(C(=O)[C@@H]2CCN2C(=O)Nc2ccc(C)cc2)CC1, O=C(Nc1cc(C(F)(F)F)ccc1N1CCCCC1)c1ccc(S(=O)(=O)O)cc1, CC(=O)N1CCN(C(=O)C2(NC(=O)Nc3ccccc3C(F)(F)F)CCCCC2)CC1, O=S(=O)(Nc1cc(C(F)(F)F)ccc1N1CCCCC1)c1ccc(F)cc1, CC(=O)N1CCN(C(=O)C2(NC(=O)Nc3ccc(F)cc3)CCCCC2)CC1, O=S(=O)(Nc1cc(C(F)(F)F)ccc1N1CCCCC1)c1ccc(Cl)cc1, O=S(=O)(Nc1cc(C(F)(F)F)ccc1N1CCCCC1)c1ccc(-c2ccccc2)cc1, COc1ccc(C(=O)Nc2cc(F)ccc2N2CCCCC2)cc1S(=O)(=O)O, COc1ccc(C(=O)Nc2cc(C(F)(F)F)ccc2N2CCCC2)cc1S(=O)(=O)O, CC(=O)N1CCN(C(=O)C2(NC(=O)NCCc3ccccc3)CCCCC2)CC1
